Compound activity: PubChem, National Center for Advancing Translational Sciences (NCATS)
Tb PYK inh: T. brucei pyruvate kinase inhibition | 410,000 tested, 0.12% active | Q57TT1 | AID 624173 | TbPYK enzyme, Kinase-Glo Plus ATP luminescence, 45 min | Potency, µM (highest dose often 76.8 µM), for the others: at the highest dose activity, negative = inhibition, most hits filed as inhibitors; also: potency is read from the fitted curve at half-maximal effect; % is scaled to controls: 0 for no effect and ±100 for the full control effect; nearly all actives have a fitted effect of over 50% in size
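In this concentration-response screen, enzyme-free wells defined baseline while DMSO plates tracked drift. Each reaction combined TbPYK, substrate, compound and 130 uM ADP for 45 min at room temperature. Kinase-Glo Plus luminescence gave the signal.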
CHX counter: counter-screen for Shiga toxin inhibitors: cycloheximide protein synthesis inhibition. max response, %. cell reporter, cycloheximide protein synthesis inhibition counterscreen. 300,000 tested, 12% active. AID 2314; in the data active = max response mostly above about 13%, no sharp cut-off; inactive = mostly below about 14%; also: read at 38.3 µM for the half of the compounds with a filed dose; 0% is about no effect
LmPK inh: inhibitors of Leishmania mexicana pyruvate kinase. purified LmPK, Kinase-Glo ATP luminescence, 1 h. Potency, µM (top dose mostly 57.5 µM), for inactives: at the highest dose activity change, negative = inhibition, usual class: inhibitors. 290,000 tested, 0.37% active; also: potency is read from the fitted curve at half-maximal effect; % is scaled to controls: 0 for no effect and ±100 for the full control effect
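Screened at intermediate enzyme activity to detect both inhibitors and activators: LmPK at 0.1 nM, with a 0.5 nM enzyme column as activation reference. PEP 0.5 mM, ADP 0.1 mM; ATP detected by luminescence after 1 h.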
Shiga inhibitor: blocks Shiga toxin action in Vero cells. Vero cells, Shiga toxin protein synthesis inhibition reporter. inhibition, % at 38.7 µM. 290,000 tested, 9.2% active. AID 2315; in the data active = inhibition mostly above about 28%, no sharp cut-off; inactive = mostly below about 43%; also: 0% is about no effect
Giardia FBPA inh: blocks Giardia fructose-bisphosphate aldolase activity; A8B2U2; purified Giardia FBPA; Potency, µM (top dose mostly 59.6 µM), for inactives: at the highest dose activity, negative = inhibition, most hits filed as inhibitors; 290,000 tested, 0.71% active; AID 2451; also: potency is read from the fitted curve at half-maximal effect; % is scaled to controls: 0 for no effect and ±100 for the full control effect; nearly all actives have a fitted effect of over 55% in size
Target sequence (A8B2U2 whole entry, looked up): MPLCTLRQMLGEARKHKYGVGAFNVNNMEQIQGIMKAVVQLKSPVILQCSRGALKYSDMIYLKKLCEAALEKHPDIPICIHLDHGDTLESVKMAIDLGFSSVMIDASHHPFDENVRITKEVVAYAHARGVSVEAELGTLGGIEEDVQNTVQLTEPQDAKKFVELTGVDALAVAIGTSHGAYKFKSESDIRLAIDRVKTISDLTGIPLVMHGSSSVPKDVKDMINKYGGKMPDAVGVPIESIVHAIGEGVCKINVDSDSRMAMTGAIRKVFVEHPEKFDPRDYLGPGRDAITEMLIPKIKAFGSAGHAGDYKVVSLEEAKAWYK
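Giardia FBPA (40 nM reagent) was preincubated 10 min at RT with compound (up to 57.5 uM final), then substrate plus GAPDH/TPI/NAD/arsenate coupling system with diaphorase/resazurin was added; resorufin fluorescence (525/598 nm) was read after 20 min.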
Sm TGR inh: blocks Schistosoma mansoni thioredoxin glutathione reductase | purified TGR, DTNB reduction, TNB absorbance 405 nm | Potency, µM (series often up to 114 µM), for inactives: at the top dose activity change, negative = inhibition, most hits filed as inhibitors | 360,000 tested, 3% active; also: potency is read from the fitted curve at half-maximal effect; % is scaled to controls: 0 for no effect and ±100 for the full control effect; nearly all actives have a fitted effect of over 60% in size
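Kinetic colorimetric format: TGR-catalysed, NADPH-driven DTNB reduction monitored via TNB absorbance. Enzyme dispensed at 20 nM; compound exposure 15 min at room temperature before reaction start.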
Active calls of the source: *; [ ] = another dose, or the depositor's remark. Many of the other results were omitted from the sample, so hits are more common in it than they were. Unless noted, calls follow the shape of the dose curve; as a rule, active = well fitted curve in the direction sought with a large enough effect; inconclusive = small, poorly fitted or top-dose-only effect, or another doubt; inactive = no such curve, though single readings can be large; an effect the other way counts as inactive or inconclusive.

`O=C(CCC(=O)c1ccc(F)cc1)OC1CCOC1=O` (stereo not drawn) gave Tb PYK inh 3.7%, CHX counter -0.7, LmPK inh 4.5%, Shiga inhibitor -1.6, Giardia FBPA inh 3.4% and Sm TGR inh 50.1µM*.
For CC(=O)c1ccc(NC(=O)Cn2nc(C(F)(F)F)c3c2CCCC3)cc1 the results were Tb PYK inh -2.1% and Sm TGR inh -7.1%.
Fc1ccc(-c2n[nH]c(=S)n2/N=C/c2c[nH]c3ccccc23)cc1 was read as Tb PYK inh -49.1%, CHX counter -1.9, LmPK inh -9.6%, Shiga inhibitor -9.0, Giardia FBPA inh 1.5% and Sm TGR inh -1.5%.
CCCN(CC(=O)Nc1ccc(F)c(F)c1F)C(=O)Cc1ccc(S(=O)(=O)N2CCOCC2)s1 was read as Tb PYK inh 3.2% and Sm TGR inh -27.8%.
Screening O=C(NCc1ccco1)c1cc2c(s1)CCCCC2 returned Tb PYK inh -7.0%, CHX counter 57.1*, LmPK inh -5.7%, Shiga inhibitor 114.6*, Giardia FBPA inh 20.5% and Sm TGR inh inconclusive.
`CC(=O)Nc1nonc1-c1nnc(SCC(=O)Nc2ccc(C)cc2C)n1C` gave Tb PYK inh -2.7% and Sm TGR inh -2.2%.
For Cc1cc(C(=O)COc2ccc([N+](=O)[O-])cc2)c(C)n1C1CC1 the results were Tb PYK inh -3.4%, CHX counter 15.7*, LmPK inh 6.5%, Shiga inhibitor 36.1*, Giardia FBPA inh 2.4% and Sm TGR inh inconclusive.
Cc1ccc(OCC(=O)NNC(=O)C2CCCO2)c(C)c1 (stereo not drawn) was read as Tb PYK inh 4.2%, CHX counter 21.3*, LmPK inh -1.8%, Shiga inhibitor 11.8, Giardia FBPA inh 3.2% and Sm TGR inh 2.0%.
For O=C(Nc1ccccc1F)OC1CN2CCC1CC2 (stereo not drawn) the results were Tb PYK inh -3.4%, CHX counter 5.0, LmPK inh 7.7%, Shiga inhibitor -9.5, Giardia FBPA inh 1.9% and Sm TGR inh 3.8%.
`Cc1ccc(-c2cnn(-c3ccccc3)c2N)cc1` gave Tb PYK inh inconclusive, CHX counter 31.6*, LmPK inh inconclusive, Shiga inhibitor 40.6*, Giardia FBPA inh -4.8% and Sm TGR inh -3.9%.
CCOC(=O)c1c(CS(=O)(=O)c2ccccc2)n(C)c2cc(Br)c(O)c(CN(C)C)c12 was read as Tb PYK inh -11.9%, CHX counter -8.1, LmPK inh 9.2%, Shiga inhibitor -3.5, Giardia FBPA inh -5.8% and Sm TGR inh -8.7%.
For CNC(=O)COc1ccc2oc3c(c2c1)CCCC3 the results were Tb PYK inh -4.4%, CHX counter 9.2, LmPK inh -4.5%, Shiga inhibitor 19.0, Giardia FBPA inh -2.5% and Sm TGR inh -5.6%.
COCC1CCCCN1C(=O)c1ccc2oc(CCc3ccccc3)nc2c1 (stereo not drawn) was read as Tb PYK inh 2.1%, CHX counter 37.2*, LmPK inh 10.9%, Shiga inhibitor 93.6*, Giardia FBPA inh 5.1% and Sm TGR inh -0.5%.
For c1ccc(Cn2c(SCc3nc4ccccc4s3)nnc2-c2ccco2)cc1 the results were Tb PYK inh 28.2µM*, CHX counter 10.4, LmPK inh 3.5%, Shiga inhibitor 14.2, Giardia FBPA inh -2.0% and Sm TGR inh 12.6µM*.
For CC(/C=C/c1ccccc1)=N/NC(=O)CNC(=O)c1ccccc1F the results were Tb PYK inh -0.9%, CHX counter 22.2, LmPK inh 3.4%, Shiga inhibitor 16.2, Giardia FBPA inh -1.5% and Sm TGR inh -3.2%.
Screening O=C(Nc1ccc(Cl)c(Cl)c1)N1CCCCCC1 returned Tb PYK inh 1.3%, CHX counter 51.4*, LmPK inh -2.7%, Shiga inhibitor 89.7*, Giardia FBPA inh -2.7% and Sm TGR inh 11.7%.
For O=C(CCn1nc(-c2ccc(Cl)cc2)ccc1=O)NCc1ccccn1 the results were Tb PYK inh -1.3%, CHX counter -1.4, LmPK inh -2.9%, Shiga inhibitor -2.3, Giardia FBPA inh -0.4% and Sm TGR inh inconclusive.
COc1ccc(-c2noc(COc3ccccc3OC)n2)cc1OC was read as Tb PYK inh 9.0%, CHX counter 12.5*, LmPK inh 3.5%, Shiga inhibitor 50.1*, Giardia FBPA inh -2.8% and Sm TGR inh 7.5%.
COC(=O)C(C)N1C(=O)S/C(=C/c2cc(C)n(-c3ccccn3)c2C)C1=O (stereo not drawn) was read as Tb PYK inh -1.0%, CHX counter 49.9*, LmPK inh -4.9%, Shiga inhibitor 56.6, Giardia FBPA inh inconclusive and Sm TGR inh 8.0%.
For COCCN(Cc1ccco1)C(=O)c1cc2c(=O)[nH]c3ccc(C)cc3c2s1 the results were Tb PYK inh -7.0% and Sm TGR inh -18.5%.
`O=c1[nH]c(Nc2ccccc2Cl)cc2ccccc12` gave Tb PYK inh -3.9%.
Screening CC(=O)c1cccc(NC(=S)NC(=O)c2ccccc2Br)c1 returned Tb PYK inh -12.0%, CHX counter 2.9, LmPK inh 0.2%, Shiga inhibitor 5.1, Giardia FBPA inh -17.3% and Sm TGR inh -21.1%.
`CCn1ncc(C(=O)Nc2cccc(Cl)c2)c1C` gave Tb PYK inh -3.7%, CHX counter 67.5*, LmPK inh -5.2%, Shiga inhibitor 30.1*, Giardia FBPA inh -13.4% and Sm TGR inh 6.0%.
Screening O=C(O/N=C1\CCS(=O)(=O)c2sccc21)c1ccc(F)cc1 returned Tb PYK inh -2.7%, CHX counter 37.3*, LmPK inh -0.4%, Shiga inhibitor 77.9*, Giardia FBPA inh 0.2% and Sm TGR inh -33.7%.
For CCCn1nnc(NC(=O)c2ccccc2Br)n1 the results were Tb PYK inh 5.5%, CHX counter 18.8, LmPK inh -7.7%, Shiga inhibitor 48.6*, Giardia FBPA inh -2.9% and Sm TGR inh 9.2%.
Screening CCCCSc1nnc(-c2ccccc2N)c(=O)[nH]1 returned Tb PYK inh -1.4%, CHX counter 27.6*, LmPK inh 0.5%, Shiga inhibitor 77.4*, Giardia FBPA inh 6.2% and Sm TGR inh inconclusive.
Screening O=C1c2ccccc2C(=O)N1CCOCCN1C(=O)c2ccccc2C1=O returned Tb PYK inh -2.8%, CHX counter -3.8, LmPK inh -0.8%, Shiga inhibitor 11.8, Giardia FBPA inh 3.0% and Sm TGR inh 1.6%.
For Cc1nn(-c2ccccc2)c(Cl)c1/C=N/NC(=O)c1[nH]ncc1Br the results were Tb PYK inh -9.5%, CHX counter 28.7*, LmPK inh -10.8%, Shiga inhibitor 44.9* and Sm TGR inh 2.0%.
`NC(=O)CSc1nc2sc(-c3ccccc3)cc2c(=O)n1N` gave Tb PYK inh 1.2%, CHX counter 26.3*, LmPK inh -3.3%, Shiga inhibitor 33.8, Giardia FBPA inh 7.3% and Sm TGR inh -6.9%.
Screening CC1=NC(=O)C(N=Nc2cccc(O)c2)N1c1ccccc1 (stereo not drawn) returned Tb PYK inh 0.4%, CHX counter 27.1*, LmPK inh 2.0%, Shiga inhibitor 55.3*, Giardia FBPA inh -29.7% and Sm TGR inh 2.8%.
Screening CC1(C)CC(=O)C(CC2=C(O)CC(C)(C)CC2=O)C(=O)C1 returned Tb PYK inh -21.9%, CHX counter -0.6, LmPK inh 8.3%, Shiga inhibitor -16.7, Giardia FBPA inh -12.5% and Sm TGR inh 23.5%[11.4 µM].
